Source: PubChem BioAssay
Only some compounds are listed: those with a hit (about 22% of all), similar ones and a draw of the others.
CYP2C9 inhib – blocks human cytochrome P450 2C9. P11712. CYP2C9 Supersomes, luciferin-H conversion, luminescence. inhibition, % at 5 µM. hit rate 20% among 96,000. AID 777;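 active = blocking of liver enzyme CYP2C9 beyond about 50% at 5 µM, limit read from the data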
CYP2C19 inh – human CYP2C19 inhibition. P33261. CYP2C19 Supersomes, luciferin-H EGE luminescence, 30 min. inhibition, % at 5 µM. hit rate 21% among 96,000. AID 778;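 active = CYP2C19 inhibition above a set limit at 5 µM in the primary screen, cut at about 50% in these data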;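 also: plate controls were negative control wells for no effect and 2.5 mM tranylcypromine positive control for full effect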
Target sequence (P33261 whole entry, looked up): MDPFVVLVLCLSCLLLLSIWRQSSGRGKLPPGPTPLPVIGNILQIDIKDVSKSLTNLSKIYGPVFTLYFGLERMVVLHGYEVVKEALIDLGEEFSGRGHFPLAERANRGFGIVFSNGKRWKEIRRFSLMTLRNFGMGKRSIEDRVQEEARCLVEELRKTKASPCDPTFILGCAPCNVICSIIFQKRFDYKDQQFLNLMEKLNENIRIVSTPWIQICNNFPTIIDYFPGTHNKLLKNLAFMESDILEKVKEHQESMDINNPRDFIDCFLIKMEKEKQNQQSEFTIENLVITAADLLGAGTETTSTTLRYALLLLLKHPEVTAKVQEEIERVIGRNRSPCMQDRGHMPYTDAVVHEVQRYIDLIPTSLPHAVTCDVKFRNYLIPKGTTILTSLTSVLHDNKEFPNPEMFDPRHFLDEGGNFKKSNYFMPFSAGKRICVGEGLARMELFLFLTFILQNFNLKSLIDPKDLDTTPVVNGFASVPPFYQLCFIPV
CYP2C19 act – increases human CYP2C19 enzyme activity; P33261; activation factor at 5 µM; AID 1025; recombinant CYP2C19, luciferin-H EGE luminescence; hits give high values; 0 = fully inhibited enzyme, 1 = untreated enzyme; 96,000 tested, under 10 active;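 active = activation factor of at least 2 at 5 µM in the primary screen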;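 also: 0 = wells with 2.5 mM tranylcypromine and 1 = vehicle-only wells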
CYP2C9 activ – activators of human CYP2C9. P11712. recombinant CYP2C9, luciferin-H conversion, luminescence; hits give high values; factor 1 = untreated enzyme, 0 = blocked. activation factor at 5 µM. hit rate 1.4% among 96,000. AID 1024;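 active = activation factor of 2 or more for CYP2C9 at a 5 µM dose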;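 also: 0 = sulfaphenazole-blocked wells and 1 = vehicle-only wells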
Measles CPE – protection of cells from measles virus; AID 841; hit rate 1.5% among 140,000; Measles virus-infected cells, CPE protection, absorbance; protection (pct of control), % at 4 µM; in the data active = protection mostly above about 24%, no sharp cut-off; inactive = mostly below about 26%
An asterisk follows results filed as active; x = no result given.

SMILES	CYP2C9 inhib	CYP2C19 inh	CYP2C19 act	CYP2C9 activ	Measles CPE
Cc1nc(NC(=O)c2ccccc2)sc1-c1csc(Nc2ccc(Cl)cc2)n1	-19	45	0.6	1.2	6
CCc1nnc(NC(=O)CSc2nnc(CNc3ccc(F)cc3)n2C2CCCCC2)s1	68*	57*	0.4	0.3	12
CCOC(=O)C1=C(C)NC(=O)NC1c1ccc(C)o1 (stereo unspecified)	12	8	0.9	0.9	9
CN(C)C(=O)c1cc2cc([N+](=O)[O-])ccc2s1	-1	2	1	1	3
Brc1cccc(-c2nnc3sc(CN4CCCCC4)cn23)c1	50*	37	0.6	0.5	8
CC1CCN(C(=O)C2CCC(CNS(=O)(=O)c3cccc4cccnc34)CC2)CC1 (stereo unspecified)	-191	-2	1	2.9*	13
Cc1nn2c(Nc3ccccc3)c3c(nc2c1-c1ccccc1)CCC3	x	x	x	x	26
O=C(Nc1ccc(NC(=O)C2CC2)nc1)c1cccs1	37	30	0.7	0.6	57*
COc1cccc(N2CCN(C3CC(=O)N(c4ccc(C)c(Cl)c4)C3=O)CC2)c1 (stereo unspecified)	2	-13	1.1	1	19
COc1ccc(C)cc1-n1nnnc1SCC(=O)NNC(=O)c1ccc([N+](=O)[O-])cc1	x	x	x	x	5
NC(=O)c1ccc(Cc2ncc(C(F)(F)F)cc2Cl)s1	4	14	0.9	1	17
Cc1ccc(C(=O)Nc2cc(C(F)(F)F)ccc2N2CCCCC2)cc1[N+](=O)[O-]	26	46	0.5	0.7	5
CCNC(=O)CN(c1ccccc1OC)S(=O)(=O)c1cccs1	x	x	x	x	12
COC(=O)Cc1[nH]nc2c1C1(C(=O)N(Cc3ccc(Cl)cc3)c3ccccc31)C(C#N)=C(N)O2 (stereo unspecified)	36	24	0.8	0.6	6
Cc1cccc(C)c1NC(=O)CCCSc1nc2ccccc2s1	x	x	x	x	5
Cc1cc2cc(CNC(=O)Nc3ccccc3)ccc2n1C	x	x	x	x	10
CC(=O)Nc1ccc(S(=O)(=O)NNC(=O)c2cccc3ccccc23)cc1	62*	33	0.7	0.4	3
Cc1ccc2oc(=O)c3cc(C(=O)NCc4ccco4)sc3c2c1	-106	44	0.6	2.1*	2
CCOC(=O)CC(Nc1nc(N2CCOCC2)nc(N2CCOCC2)n1)c1ccccc1Cl (stereo unspecified)	53*	68*	0.3	0.5	7
CCCCC/C=C\C[C@H](O)/C=C/c1cccc(C[C@H](O)CCCCO)n1	x	x	x	x	5
Cc1cc(C)nc(SCc2nc(N)nc(-c3ccccc3O)n2)n1	36	85*	0.1	0.6	6
Cc1ccc(-n2nnnc2SCC(=O)Nc2ccc3c(c2)OCCO3)cc1C	x	x	x	x	3
COc1ccc(NC(=O)c2oc3cc(C)c(C)cc3c2C)c(OC)c1	x	x	x	x	3
O=S(=O)(Nc1ncccc1O)c1ccc(Cl)cc1	18	86*	0.1	0.8	4
COc1cccc(/C=N/n2cnc3ccccc32)c1OC	46	83*	0.2	0.5	34
SMILES	CYP2C9 inhib	CYP2C19 inh	CYP2C19 act	CYP2C9 activ	Measles CPE
Cc1cc(NC(=O)CS(=O)(=O)c2cn(Cc3cccc(F)c3)c3ccccc23)no1	72*	57*	0.4	0.3	17
Cc1cccc(NC2=Nc3ccccc3N3C2=Nc2c(c(C)nn2-c2ccccc2)C3c2ccc(O)c(O)c2)c1 (stereo unspecified)	11	-4	1	0.9	8
CCn1c(=O)c2ccccc2n2c(SCC(=O)N3CCc4ccccc4C3)nnc12	-8	-4	1	1.1	7
CCCCc1nc2ccccc2c(=O)n1NC(=O)c1c(O)c2c(n(CC(C)C)c1=O)CCCC2	60*	15	0.8	0.4	12
COc1ccc(-c2nnn(CC(=O)N(C3CCCCC3)C(C)C(=O)NC3CCCC3)n2)cc1OC (stereo unspecified)	68*	83*	0.2	0.3	4
COc1ccc2[nH]cc(C(=O)CN(C)CCc3ccc(OC)c(OC)c3)c2c1	91*	85*	0.1	0.1	1
O=C(Nc1ccc2oc(-c3ccncc3)nc2c1)c1ccccc1F	68*	41	0.6	0.3	9
CC(C)n1cc(/C=C(\C#N)S(=O)(=O)c2ccccc2)c2ccccc21	70*	37	0.6	0.3	7
COc1cccc(CNC(=O)c2cc3oc4ccccc4c3n2C)c1OC	-42	-8	1.1	1.4	72*
O=C(Nc1cccc(C(F)(F)F)c1)C(Sc1cccc[n+]1[O-])c1ccccc1 (stereo unspecified)	x	x	x	x	2
O=C(CSc1nnc(-c2ccccn2)n1Cc1ccco1)c1ccccc1	51*	-1	1	0.5	10
CCOc1ccc(Br)cc1C1C(C(=O)OC)=C(N)Oc2cc(N(C)C)ccc21 (stereo unspecified)	85*	94*	0.1	0.1	6
O=C(CN1CCN(Cc2ccccc2F)C1=O)NCCc1ccc(Cl)cc1	88*	66*	0.3	0.1	3
Cc1[nH]n(-c2ccccc2)c(=O)c1-c1cccc(Cl)c1	71*	20	0.8	0.3	37
CCC(CC)C1C(C#N)=C(N)SC(N)=C1C#N	x	x	x	x	14
O=C(NCCCn1ccnc1)c1cc(-c2ccc(Cl)cc2)nc2ccccc12	98*	90*	0.1	0	5
Cc1ccc(-c2nnc(SCC(=O)Nc3sc(C)c(C)c3C#N)n2C)cc1	x	x	x	x	5
C=CCn1c(SCC(=O)Nc2ccc3c(c2)OCO3)nnc1-c1ccccc1O	40	42	0.6	0.6	3
c1ccc(-c2cc(-c3nn4c(-c5ccco5)nnc4s3)c3ccccc3n2)cc1	77*	37	0.6	0.2	3
COC(=O)Nc1ccc(S(=O)(=O)N2CCCc3ccccc32)cc1	46	-6	1.1	0.5	2
O=C(C[n+]1cc2ccccc2c2ccccc21)c1ccccc1	72*	55*	0.4	0.3	13
CC(C)N1C(=O)C2C(C(=O)NC3CCCCC3)C3C=CC2(O3)C1C(=O)NC1CCCCC1 (stereo unspecified)	-2	-1	1	1	20
N#Cc1ccc(C(=O)Nc2ccn(-c3ccccc3)n2)cc1	x	x	x	x	26
CCCn1nnc(NCc2ccc(OCc3cccs3)c(OC)c2)n1	86*	48	0.5	0.1	8
CN(C(=O)C1CCOC1)c1nnc(-c2ccncc2)s1 (stereo unspecified)	24	98*	0	0.8	3
O=C(Nc1cnc2sc3c(n2c1=O)CCCC3)c1ccc(F)cc1	16	10	0.9	0.8	2
CCC(=O)c1ccc(OCc2ccc(C(=O)OC)o2)c(OC)c1	56*	40	0.6	0.4	3
